A selection: hits, their analogues and other compounds. The true share with any hit is near 7.4%.
FXIIa mix inh – blocks human factor XIIa in pooled compound mixtures | P00748 | purified FXIIa, fluorogenic substrate | inhibition, % at 5 µM | actives 0.2% (n = 62,000) | AID 684;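 also: 0% = enzyme without compound and 100% = no enzyme blank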
Target sequence (P00748 20-372 limits assumed): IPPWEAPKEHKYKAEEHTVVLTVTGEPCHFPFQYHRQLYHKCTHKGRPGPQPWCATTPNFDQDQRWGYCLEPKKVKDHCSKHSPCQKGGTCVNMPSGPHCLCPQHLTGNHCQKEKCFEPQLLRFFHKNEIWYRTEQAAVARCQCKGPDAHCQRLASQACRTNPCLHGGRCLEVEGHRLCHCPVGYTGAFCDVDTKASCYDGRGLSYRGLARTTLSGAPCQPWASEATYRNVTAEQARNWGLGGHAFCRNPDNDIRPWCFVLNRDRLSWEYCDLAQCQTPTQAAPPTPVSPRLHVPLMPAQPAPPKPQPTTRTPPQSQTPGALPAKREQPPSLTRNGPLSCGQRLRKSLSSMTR
Target sequence (P00748 373-615 limits assumed): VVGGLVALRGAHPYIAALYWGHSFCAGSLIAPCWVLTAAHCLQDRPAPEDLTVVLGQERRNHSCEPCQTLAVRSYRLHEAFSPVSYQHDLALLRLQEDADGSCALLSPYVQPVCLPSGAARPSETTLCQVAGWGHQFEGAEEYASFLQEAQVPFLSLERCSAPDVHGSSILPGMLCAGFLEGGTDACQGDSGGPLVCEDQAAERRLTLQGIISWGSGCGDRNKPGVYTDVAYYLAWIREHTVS
FXIa inh mix – blocks human factor XIa in pooled compound mixtures; P03951; purified FXIa, fluorogenic substrate; inhibition, % at 5 µM; actives 0.19% (n = 62,000);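 also: each value is inhibition by a whole ten-compound pool holding the compound; 0% = enzyme with no mixture and 100% = wells lacking enzyme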
M1 ag – activates the M1 muscarinic receptor. CHO-M1 cells, Fluo-4 calcium fluorescence, agonist mode; active compounds read high. B-score at 10 µM. actives 3% (n = 64,000). AID 626;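 active = fluorescence rise, raw or as B-score row- and column-corrected plate score, outside the 99.7% band of its plate's samples, either direction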
D1 mod – D1 dopamine receptor (human) allosteric modulation. actives 5.9% (n = 58,000). HEK293 D1, CRE-luciferase, dopamine EC30 potentiation; actives deviate in either direction. B-score at 10 µM;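 active = luminescence count or its row- and column-corrected plate score outside the 99.7% band of the plate's sample wells, on either side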
hDAT+cocaine – human DAT dopamine uptake with cocaine, either direction | B-score at 10 µM | Q01959 | LLC-PK1 hDAT cells, [14C]-dopamine uptake with cocaine IC80; actives deviate in either direction | actives 1.3% (n = 110,000);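 active = Z score or B-score, a plate-position-corrected score, falls beyond the plate's 99.7% confidence bounds, in either direction; inactive = both scores lie inside the 99.7% bounds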;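 also: scored against the spread of the other compound wells on the same plate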
M1 antagonist – blocks the rat M1 muscarinic receptor response to acetylcholine; P08482; CHO-M1 cells, Fluo-4 calcium, ACh EC80 antagonist mode; active compounds read low; B-score at 10 µM; actives 3.4% (n = 64,000); AID 628;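 active = calcium fluorescence response, raw or row-and-column corrected B-score, differing from the plate sample mean either way at a set confidence level, mostly lower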
M1 antag conf – M1 muscarinic receptor (rat) antagonism, confirmed | shares compounds with M1 antagonist | CHO-M1 cells, Fluo-4 calcium, ACh EC80 antagonism; active compounds read low | calcium response (max-min fluorescence) at 10 µM | actives 43% (n = 1,700) | AID 677;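 active = calcium response below the same-plate mean of wells given acetylcholine alone at its 80%-effect dose, minus 3 SD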;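 also: raw fluorescence intensity difference in arbitrary instrument units and not normalized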
mGluR4 antag – mGluR4 (human) activity, M1 antagonist secondary assay | fluorescence response (max-min) at 10 µM | shares compounds with M1 antagonist | CHO-mGluR4 calcium flux, Fluo-4 fluorescence, glutamate EC80; active compounds read low | actives 0.9% (n = 1,700);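 active = fluorescence response below the plate's average for near-maximal glutamate wells, less 3 SD of those wells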;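 also: raw unnormalized fluorescence span taken in the window right after glutamate addition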
D1 mod confirm – confirmation of human D1 dopamine receptor allosteric modulators; actives 88% (n = 2,200); AID 642; luminescence at 10 µM; HEK293 D1 CRE-luciferase, dopamine EC30 potentiation; active compounds read high; shares compounds with D1 mod;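 active = luminescence in either of two replicates above the same-plate mean plus 3 SD of the low-dose dopamine control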
D1 no dopamine – D1 (human) signaling in absence of dopamine | shares compounds with D1 mod | HEK293 D1 CRE-luciferase, luminescence, no dopamine; active compounds read high | luminescence at 10 µM | actives 0.8% (n = 1,900) | AID 646; in the data active = luminescence above about 3900
Isoprot counter – alters isoproterenol CRE-luciferase response in HEK293 cells; shares compounds with D1 mod; HEK293 D1 CRE-luciferase, isoproterenol EC30 counter-screen; calls only at 10 µM; actives 63% (n = 2,200);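 active = luminescence in either replicate above plate mean of wells with a partly effective reference agonist dose plus 3 SD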;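 also: isoproterenol raises cAMP through native beta-adrenoceptor Gs so signal bypasses D1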
The depositor's hits bear a star; i = inactive; / = not tested or not shown; + = active, no number. Rule as the data show it, unless noted: active = inhibition above about 20% (passing the limit was not always enough); inactive = the rest.

SMILES | FXIIa mix inh | FXIa inh mix | M1 ag | D1 mod | hDAT+cocaine | M1 antagonist | M1 antag conf | mGluR4 antag | D1 mod confirm | D1 no dopamine | Isoprot counter
COc1ccc(C(=O)Nc2nnc(Cc3cccs3)s2)cc1OC | 9 | 6 | -1.1 | 3* | -0.0061 | -17* | 621 | 244 | 9388* | 1740 | i
CCCCSc1nc2c(cnn2-c2ccc(F)cc2)c(=O)[nH]1 | 6 | 4 | 0.039 | 7* | -0.0072 | -2.9* | 643 | 155 | 7560* | 1648 | i
CC1CN(c2oc(-c3ccco3)nc2S(=O)(=O)c2ccccc2)CC(C)O1 (configuration not stated) | -18 | -4 | 0.78 | / | 0.22 | 0.46 | / | / | / | / | /
O=c1oc2c(CN3CCOCC3)c(O)ccc2c2c1CCC2 | 4 | -40 | -0.095 | -0.42 | -0.055 | 0.05 | / | / | / | / | /
O=C(c1ccco1)N1CCN(S(=O)(=O)c2ccc3c(c2)CCN3C(=O)C2CC2)CC1 | 7 | -4 | -1.2 | 4.2* | -1.5 | -2.4* | 633 | 242 | 11508* | 1616 | i
CC(=O)N1CCC2(CC1)C(C#N)=C(N)Oc1n[nH]c(CSc3ccc(C)cc3)c12 | 5 | 14 | -0.42 | -0.13 | -0.31 | -2.4* | 676 | 127* | / | / | /
CCc1ccc(-c2nc(CN3CCC(C(=O)N4CCN(c5ccccn5)CC4)CC3)c(C)o2)cc1 | -1 | 1 | 0.42 | 7.1* | / | -2.6* | 411 | 213 | 6240* | / | +
CCN1CCN(c2ccc(NC(=O)c3cccnc3)cc2Cl)CC1 | 11 | 2 | -0.86 | -1.3 | 0.22 | -3.6* | 460* | 190 | / | / | /
O=C(CCC(=O)OCC(F)(F)C(F)F)Nc1ccc(Cl)cc1 | 3 | 11 | -1.2 | -0.13 | 0.8 | -0.14 | / | / | / | / | /
O=c1cc(CN2CCC3(CC2)OCCO3)c2c(ccc3ccccc32)o1 | 13 | 10 | -0.08 | 5.4* | -0.96 | -0.021 | / | / | 13160* | 1728 | +
CCSc1nc2cc(OC)c(OC)cc2c(=O)n1CC | 3 | 3 | 0.25 | 11* | -0.0074 | -3.1* | 566 | 241 | 13604* | 1368 | +
Cn1c(NC(=O)c2cc(Cl)ccc2Cl)cc(=O)n(C)c1=O | 1 | 1 | -0.89 | 0.46 | -0.14 | -0.019 | / | / | / | / | /
CC(=O)Nc1ccc(C2NC(=O)c3ccccc3O2)cc1 (configuration not stated) | 0 | 15 | -0.64 | 3.1* | -0.018 | -0.83 | / | / | 4184 | 1712 | i
CCOC(=O)c1[nH]c(C)c(CN(CCc2ccc(OC)c(OC)c2)C(=O)CCCC(=O)O)c1C | -17 | -9 | -0.43 | / | -0.12 | 0.14 | / | / | / | / | /
CCOC(=O)N1CCN(Cc2nc3c(c(=O)n(C)c(=O)n3C)n2Cc2cccc3ccccc23)CC1 | / | / | -0.15 | -0.52 | 1.7 | 0 | / | / | / | / | /
CCN=C1SC(C(N)=O)CC(=O)N1CC (configuration not stated) | -21 | 9 | -0.13 | 6.3* | -0.34 | -15* | 651 | 207 | 10588* | 1464 | i
CCOc1ccc(CNc2nc3ccccc3n2CCN2CCOCC2)cc1 | / | / | / | / | 0.15 | / | / | / | / | / | /
C/C=C/Cn1c(SCc2ccccc2)nc2c1c(=O)[nH]c(=O)n2C | 4 | 3 | 0.67 | 15* | -0.024 | -2.7* | 589 | 245 | 16256* | 1572 | +
Cc1ccc(-n2c(C)nc3c(cnn3-c3ccc(C)c(C)c3)c2=O)cc1C | / | / | / | / | 0.94 | / | / | / | / | / | /
